Reference: PubChem BioAssay (NCI)
About 83,000 compounds went through this panel and 20% of them were active in at least one assay; those are over-represented in the sample as a whole.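 How to read the values: 0–100, growth inhibition (40 = 60% inhibited); 0, no net growth; -100 to 0, cell death (-40 = 40% of starting cells died; -100 = all dead).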 Calls of active or inactive are those of the source. Rule for the calls: active = growth percent below 10; inactive = the rest.

What follows are compounds tested on MDA-MB-468 breast (assay: NCI-60 one-dose screen, 48 h (100 = growth as untreated, 0 = no growth, -100 = all killed)). Details: 10 µM unless noted.
CC(=O)O[C@@H]1CCN2C(=O)N(C)c3ccccc3[C@@H]2C1 was tested, and the growth was 126% (inactive).
With C=CC(=O)NCCOc1cccc(Nc2cc(NCCCNC(=O)C3CCC3)c(Br)cn2)c1 the growth was -59.5% (active).
With Cn1cc(-c2nnc(-c3cn(C)c4ncccc34)o2)c2ccccc21 the growth was -11.4% (active).
With C=C(C)[C@@H]1CC[C@]2(C(=O)N3CCN(C)CC3)CC[C@]3(C)[C@H](CC[C@@H]4[C@@]5(C)C/C(=C/c6ccncc6)C(=O)C(C)(C)[C@@H]5CC[C@]43C)[C@@H]12 the growth was 55.6% (inactive).
CCCCCCn1c(-c2ccc(C(=O)O/N=C(\N)c3ccc4c(c3)OCO4)cc2)nc(-c2ccccc2)c1-c1ccccc1 was tested, and the growth was 43.4% (inactive).
In the case of COc1ccccc1C(C[N+](=O)[O-])c1c(-c2ccccc2)[nH]c2cc(C)ccc12 (stereo not given), the growth is reported as 44.4% (inactive).
For COc1ccc(C(=S)N2CCN(c3ccc(Cl)cc3)CC2)cc1, the growth was 102% (inactive).
For COc1ccc(-c2nnc(SCc3ccc(O)c4ncccc34)o2)cc1, the growth was 51.2% (inactive).
CCN(CC)CC(O)Cc1ccc(OC)cc1 (stereo not given) was tested, and the growth was 97.9% (inactive).
Cc1cc(NC(=O)CSCC(=O)O)no1 was tested, and the growth was 114% (inactive).
For O=C1c2cccc3cccc(c23)C(=O)N1N1C(=O)c2cccc3c(NC4CCCCC4)ccc(c23)C1=O, the growth was 100% (inactive).
c1ccc(CO[C@H]2CO[C@H]3[C@@H]2OC[C@@H]3Oc2ccc(Nc3ncnc4ccsc34)cc2)cc1 was tested, and the growth was 51.5% (inactive).
For COC[C@H](C)n1c(C2CCOCC2)nc2cnc3cc(-c4c(C)noc4C)c(OC)cc3c21, the growth was 54.5% (inactive).
In the case of S=C(NCc1ccc2c(c1)OCO2)N1CCN(c2ncnc3c2oc2ccccc23)CC1, the growth is reported as -11% (active).
For Nc1c(C(=O)Nc2cccc(C(F)(F)F)c2)sc2nc3c(cc12)CCCCCC3, the growth was -24.9% (active).
For Clc1cccc(Cl)c1CSc1nc2ccccc2n2cccc12, the growth was 18.9% (inactive).
For CN(C)c1ccc2nc3ccc(=N)cc-3sc2c1, the growth was 38.6% (inactive).
For COc1ccc2[nH]c(O)c(/C=c3/ccc4c(c3)N=C(c3ccc(C(F)(F)F)cc3)N=4)c2c1, the growth was 93.8% (inactive).
In the case of COc1ccc2c(c1)nc(N)c1c3cc(OC)c(OC)cc3cn21, the growth is reported as 2.7% (active).
For N#Cc1ccc(O)c(C2=NCC(c3ccc(-c4ccccc4)cc3)O2)c1 (stereo not given), the growth was 26.9% (inactive).
For Cc1ccc(NC2=CC(=O)C(=O)c3ccccc32)c(C)c1, the growth was 14.1% (inactive).
In the case of O=S(=O)(O)c1ccc(N=Nc2ccc(N=Nc3cccc4ccccc34)c(S(=O)(=O)O)c2)cc1, the growth is reported as 89.8% (inactive).
With C=C1C(=O)O[C@H]2[C@H]1CC/C(COC(=O)/C=C\C(=O)NCc1ccc(Cn3c(=O)sn(CCCCl)c3=O)cc1)=C\CC[C@@]1(C)O[C@@H]21 the growth was 40.3% (inactive).
CC1(C)[C@@H](OC(=O)CCC(=O)O)CC[C@]2(C)[C@H]3C(=O)C=C4[C@@H]5C[C@@](C)(C(=O)O)CC[C@]5(C)CC[C@@]4(C)[C@]3(C)CC[C@@H]12 was tested, and the growth was -0.77% (active).
In the case of CCN1CCN(CCNc2nccc(-c3c(-c4ccc(F)c(O)c4)nc4occn34)n2)S1(=O)=O, the growth is reported as 23.5% (inactive).
In the case of Cc1ncn(-c2ccc(/C=N/Nc3ccnc4cc(Cl)ccc34)cc2)c1C, the growth is reported as -21.4% (active).
With COc1cc2nc(-c3ccc(Cl)cc3)cc(OCCCNCC3CCCO3)c2cc1OC (stereo not given) the growth was 46.2% (inactive).
In the case of CC(=O)Nc1ccc2c(c1)C(=O)c1cccc(C(=O)O)c1-2, the growth is reported as 90.9% (inactive).
For CC(C)c1nc(N(C)S(C)(=O)=O)nc(-c2ccc(F)cc2)c1/C=C/C(=O)C[C@@H](O)CC(=O)O, the growth was 113% (inactive).
For Cc1ccc2nc(-[n+]3cc4ccccc4cc3C)ccc2c1, the growth was -14.5% (active).
O=C(CI)NCCNc1cccc2c(S(=O)(=O)O)cccc12 was tested, and the growth was 100% (inactive).
In the case of Cc1ccc2c(c1)sc1nc(-c3c[nH]c4ccccc34)c(Nc3ccccc3)n12, the growth is reported as 105% (inactive).
For CC(=O)Nc1c(Cl)cc2c(c1Cl)Cc1cc([N+](=O)[O-])ccc1-2, the growth was -27.8% (active).
In the case of COc1ccc(-c2nnc(N3CCN(C(=O)CN4CCN(c5ccccc5)CC4)CC3)nc2-c2ccc(OC)cc2)cc1, the growth is reported as 41.4% (inactive).
In the case of CN(C)c1ccc(/C=N/Nc2nc(N/N=C/c3ccc(N(C)C)cc3)nc(N3CCOCC3)n2)cc1, the growth is reported as 97.8% (inactive).
For COc1ccc2c(/C=C3/C(=O)NC(=S)NC3C)cc(=O)oc2c1 (stereo not given), the growth was 90.4% (inactive).
For CN(C)c1ccc(/C=C\C2=[N+](C)c3ccccc3C2(C)C)cc1, the growth was 11% (inactive).
In the case of Cc1cn(C(C=O)OC(C=O)CO)c(=O)[nH]c1=O (stereo not given), the growth is reported as 113% (inactive).
CCOC(=O)Nc1ccc2nc(N3CCCCCC3)sc2c1 was tested, and the growth was -4.19% (active).
In the case of O=C(CN1CCOCC1)Nc1nc(-c2cc3ccccc3oc2=O)cs1, the growth is reported as 107% (inactive).
